These results are taken from the supplement of paper PMC10933113.

Counter-ions that a name gives are not always drawn. ± gives the uncertainty stated by the source.

The test system of the assay is THP-1. The assay is described as follows: CD86 surface expression induction over DMSO control (% over DMSO); higher = stronger dendritic cell activation. Conditions: exposure time: 24 h. The procedure: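 hCLAT-like CD54 and CD86 surface expression on THP1 cells after 24 h exposure at a single concentration (highest non-cytotoxic concentration, or 100-200 µM if not cytotoxic). Flow cytometry (iQue) was run on 5,000 live cells.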
As for `O=C1OC(CCN2CCCCC2)OC1(c1ccccc1)c1ccccc1` (centres undefined) [Pipoxolan hydrochloride] (100 µM), the “CD86 surface expression induction” value stood at 98.2 ± 160.
To `Cc1ccc(N=C=O)cc1N=C=O` [Toluene-2,4-diisocyanate] (100 µM) belongs 3.76 ± 8.7; to `c1ccc2sc(SNC3CCCCC3)nc2c1` [N-Cyclohexyl-2-benzothiazolesulfenamide] (100 µM), 8.63 ± 9.4; to `ClC1=C(Cl)C2(Cl)C3C(Cl)C(Cl)CC3C1(Cl)C2(Cl)Cl` (centres undefined) [Chlordane] (200 µM), 33.3 ± 45.
The figure for `c1ccc2c(c1)OCC(C1=NCCN1)O2` (centres undefined) [Idazoxan] (10 µM) is -10.6 ± 13.
Consider `NCCc1ccc(O)cc1` [Tyramine] (100 µM), for which the “CD86 surface expression induction” value was -4.16 ± 4.5.
As for `O=C(CCl)CCl` [1,3-Dichloropropanone] (200 µM), the “CD86 surface expression induction” value stood at 16.5 ± 17.
With `Nc1ccc(-c2ccccc2)cc1` [4-Biphenylamine hydrochloride] (100 µM), the “CD86 surface expression induction” value is -3.55 ± 5.8.
To `COc1ccc(C(c2ccc(OC)cc2)C(Cl)(Cl)Cl)cc1` [Methoxychlor] (200 µM) belongs 70.8 ± 55.
As to `CCCOC/C(=N\c1ccc(Cl)cc1C(F)(F)F)n1ccnc1` [Triflumizole] (10 µM), the “CD86 surface expression induction” value was -11.1 ± 7.1.
To `Cc1cc(C2CC2)nc(Nc2ccccc2)n1` [Cyprodinil] (200 µM) belongs 44.9 ± 64.
The figure for `CCC(C)(c1ccc(O)cc1)c1ccc(O)cc1` [Bisphenol B] (200 µM) is 4.76 ± 3; for `c1ccc(Nc2ccc(Nc3ccccc3)cc2)cc1` [N,N'-Diphenyl-p-phenylenediamine] (200 µM) it is -11.2 ± 8.1; for `S=C=NCc1ccccc1` (10 µM) it is 64.3 ± 6.8.
Consider `CCc1cccc(CC)c1N(COC)C(=O)CCl` [Alachlor] (100 µM), for which the “CD86 surface expression induction” value came to 22.3 ± 7.5.
To `O=C(O)c1ccc(=O)[nH]c1` [6-Hydroxynicotinic acid] (100 µM) belongs -4.7 ± 6.2; to `CCC(C)(CC)c1cc(NC(=O)c2c(OC)cccc2OC)on1` [Isoxaben] (200 µM), 0.63 ± 1.4; to `O=C(CCl)c1ccccc1` [2-Chloroacetophenone] (100 µM), 8.54 ± 19.
The figure for `Nc1cc(Cl)ccc1O` [2-Amino-4-chlorophenol] (200 µM) is 41.9 ± 31; for `[CH3][Hg][Cl]` [Methyl mercuric (II) chloride] (10 µM) it is 86 ± 7.1.
The figure for `CC(COc1ccc(Oc2ccccc2)cc1)Oc1ccccn1` (centres undefined) [Pyriproxyfen] (200 µM) is -0.44 ± 4.1.
For the compound `Fc1ccc(Oc2ccnc3cc(Cl)cc(Cl)c23)cc1` [Quinoxyfen] (200 µM), the “CD86 surface expression induction” value worked out at 2.53 ± 5.
The figure for `Nc1ccc(Cl)cc1Cl` [2,4-Dichloroaniline] (200 µM) is -3.25 ± 7.7; for `N#C/C=C/C#N` [Fumaronitrile] (10 µM) it is -2.66 ± 6.7.
To `C[C@]12CC[C@H](O)C[C@H]1CC[C@@H]1[C@@H]2C[C@@H](O)[C@]2(C)[C@@H](C3=CC(=O)OC3)CC[C@]12O` [Digoxigenin] (10 µM) belongs 46.8 ± 22; to `COP(=S)(OC)Oc1nc(Cl)c(Cl)cc1Cl` [Chlorpyrifos-methyl] (200 µM), 17.7 ± 42.
The figure for `c1cc(OCC2CO2)ccc1Cc1ccc(OCC2CO2)cc1` (centres undefined) [Bis[4-(glycidyloxy)phenyl]methane] (100 µM) is 7.56 ± 6.6.
On to `COP(=S)(OC)Oc1ccc(SC)c(C)c1` [Fenthion] (100 µM), for which the “CD86 surface expression induction” value was -4.96 ± 3.4.
Regarding `O=[N+]([O-])c1ccc(Oc2ccc(C(F)(F)F)cc2[N+](=O)[O-])cc1` [Fluorodifen] (10 µM), the “CD86 surface expression induction” value was -11.9 ± 9.2.
To `ClC1=C(Cl)C(Cl)(Cl)C(Cl)=C1Cl` [Hexachlorocyclopentadiene] (200 µM) belongs 99.2 ± 97; to `Cc1ccc2c(c1N)C(=O)c1ccccc1C2=O` [1-Amino-2-methylanthraquinone] (100 µM), 102 ± 24.
To `C[C@@H]1O[C@@H](O[C@H]2C[C@@H](O)[C@]3(CO)[C@H]4[C@H](O)C[C@]5(C)[C@@H](C6=CC(=O)OC6)CC[C@]5(O)[C@@H]4CC[C@]3(O)C2)[C@H](O)[C@H](O)[C@H]1O` [Ouabain] (10 µM) belongs 51.7 ± 16.
The figure for `CCOCN(C(=O)CCl)c1c(C)cccc1CC` [Acetochlor] (10 µM) is 90 ± 25.
In the case of `OC[P+](CO)(CO)CO` [Tetrakis(hydroxymethyl)phosphonium SO4] (100 µM), the “CD86 surface expression induction” value worked out at 6.79 ± 11.
To `COP(=O)(OC)OC(Br)C(Cl)(Cl)Br` (centres undefined) [Naled] (100 µM) belongs 30.5 ± 5.4; to `O=[N+]([O-])c1c(Cl)c(Cl)c(Cl)c(Cl)c1Cl` [Pentachloronitrobenzene] (100 µM), 55.3 ± 53.
As to `O=[N+]([O-])c1cc([N+](=O)[O-])c2ccccc2c1` [1,3-Dinitronaphthalene] (200 µM), the “CD86 surface expression induction” value is 2.95 ± 4.5.
Consider `c1cc(OCC2CO2)cc(OCC2CO2)c1` (centres undefined) [Diglycidyl resorcinol ether (DGRE)] (10 µM), for which the “CD86 surface expression induction” value was -10.6 ± 5.
The figure for `CCOP(=S)(OCC)Oc1cnc2ccccc2n1` [Quinalphos] (200 µM) is -2.83 ± 2.4.
